From PubChem BioAssay (NCI)
Compounds without any hit were thinned out: in the full panel of roughly 79,000, 15% have a hit. Calls of active or inactive are those of the source. Rule as the data show it: active = growth inhibition above about 70%; inactive = the rest.

Key:
[1] = NCI Yeast Anticancer Drug Screen. Data for the rad52 strain (AID 147);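 also: 0% = growth of vehicle-treated control cultures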; settings: S. cerevisiae rad52 mutant growth inhibition, hits give high values
Summary of the method: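 Vehicle-treated cultures served as the reference for growth inhibition of compound-exposed yeast bearing a DNA repair mutation.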

[2] = NCI Yeast Anticancer Drug Screen. Data for the wt1 strain (AID 149);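 also: 0% = growth of vehicle-treated wt1 cultures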; settings: S. cerevisiae wt1 strain (SPY 50644) growth inhibition, hits give high values
Summary of the method: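 Using yeast strain wt1, compound-induced growth inhibition was determined against vehicle-treated cultures.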

[3] = NCI Yeast Anticancer Drug Screen. Data for the rad50EPP+ strain (AID 151);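 also: 0% = growth of vehicle-treated control cultures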; settings: S. cerevisiae rad50 mutant strain, hits give high values
Summary of the method: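 In this screen, rad50EPP+ yeast were exposed to compounds. Growth inhibition was scored against vehicle-treated controls.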

[4] = NCI Yeast Anticancer Drug Screen. Data for the mgt1 strain (AID 153); settings: S. cerevisiae mgt1 mutant growth inhibition, hits give high values
Summary of the method: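 mgt1 strain exposed; growth vs vehicle control recorded as inhibition.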

[5] = NCI Yeast Anticancer Drug Screen. Data for the rad50 strain (AID 155);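 also: 0% = growth of vehicle-only cultures of the same strain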; settings: S. cerevisiae rad50 strain growth inhibition, hits give high values
Summary of the method: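 Relative growth inhibition (compound vs vehicle) was measured in yeast with a defined repair-gene alteration.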

[6] = NCI Yeast Anticancer Drug Screen. Data for the mec2-1 strain (AID 157); settings: S. cerevisiae mec2-1 strain, hits give high values
Summary of the method: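 Vehicle-treated cultures served as reference for growth inhibition of compound-exposed mec2-1 yeast.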

[7] = NCI Yeast Anticancer Drug Screen. Data for the rad14 strain (AID 159);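 also: 0% = growth of vehicle-treated control cultures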; settings: S. cerevisiae rad14 strain growth inhibition, hits give high values
Summary of the method: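 Screen for anticancer potential: a yeast strain altered in DNA damage repair is grown with compound, and reduced growth is quantified against vehicle controls.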

[8] = NCI Yeast Anticancer Drug Screen. Data for the sgs1 mgt1 strain (AID 161);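 also: 0% = growth of cultures given vehicle only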; settings: S. cerevisiae sgs1 mgt1 strain, hits give high values
Summary of the method: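 Test agents were incubated with a DNA-repair-mutant yeast strain. Growth was then read and compared against vehicle-treated controls.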

[9] = NCI Yeast Anticancer Drug Screen. Data for the CLN2oe strain (AID 163);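 also: 0% = growth of vehicle-only control cultures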; settings: S. cerevisiae CLN2oe strain, hits give high values
Summary of the method: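 Inhibition relative to vehicle-treated yeast is reported. Cells: strain with genetic alteration in cell-cycle control, grown with compound.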

[10] = NCI Yeast Anticancer Drug Screen. Data for the cln2 rad14 strain (AID 165);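 also: 0% = growth equal to vehicle treated cultures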; settings: S. cerevisiae cln2 rad14 strain, hits give high values
Summary of the method: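 Each compound was tested on cln2 rad14 yeast. Inhibition of growth was calculated against vehicle-exposed controls.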

[11] = NCI Yeast Anticancer Drug Screen. Data for the bub3 strain (AID 167); settings: S. cerevisiae bub3 mutant strain, hits give high values
Summary of the method: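 Screening used yeast with an engineered genetic alteration affecting cell cycle control. Compound-exposed cultures were compared with vehicle cultures, and reduced growth was taken as inhibition.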

[12] = NCI Yeast Anticancer Drug Screen. Data for the wt2 strain (AID 169);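 also: 0% = growth of vehicle-treated yeast cultures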; settings: S. cerevisiae wt2 strain growth inhibition, hits give high values
Summary of the method: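 Inhibition of yeast growth was determined after compound treatment, normalised to controls receiving only vehicle.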

[13] = NCI Yeast Anticancer Drug Screen. Data for the sgs1 strain (AID 173);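 also: 0% = growth of vehicle-only control cultures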; settings: S. cerevisiae sgs1 mutant, hits give high values
Summary of the method: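 Screen format: yeast with repair or checkpoint alterations, compound exposure, growth read relative to vehicle.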

[14] = NCI Yeast Anticancer Drug Screen. Data for the mlh1 rad18 strain (AID 175); settings: S. cerevisiae mlh1 rad18 strain growth inhibition, hits give high values
Summary of the method: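 Vehicle-treated cultures served as the reference for growth inhibition in a yeast strain carrying DNA damage repair alterations exposed to each compound.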

[15] = NCI Yeast Anticancer Drug Screen. Data for the rad18 strain (AID 177); settings: S. cerevisiae rad18 mutant growth inhibition, hits give high values
Summary of the method: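 Test articles were incubated with altered yeast defective in DNA damage repair. Results are given as inhibition of growth versus vehicle.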

[16] = at 5.0 µM (retest, dose inferred, filed as 0.5)
[17] = at 50.0 µM (retest, dose inferred, filed as 5.0)

Measured: growth inhibition

CC1=NN(C(=O)CC(=O)NC(=O)/C=C\c2ccccc2)C(=O)C1N=Nc1ccc([N+](=O)[O-])cc1 (stereo not drawn)
inactive: [1]; at 1.2 µM -1% | [1]; at 3.7 µM 3% | [1]; at 11.0 µM 56% | [2]; at 1.2 µM 2% | [2]; at 3.7 µM 4% | [2]; at 11.0 µM 20% | [2]; at 33.0 µM 35% | [2]; at 100.0 µM 34% | [3]; at 1.2 µM 19% | [3]; at 3.7 µM 42% | [3]; at 11.0 µM 62% | [3]; at 33.0 µM 64% | [3]; at 100.0 µM 60% | [4]; at 1.2 µM 1% | [4]; at 3.7 µM 9% | [4]; at 11.0 µM 32% | [4]; at 33.0 µM 51% | [4]; at 100.0 µM 55% | [5]; at 1.2 µM -7% | [5]; at 3.7 µM -10% | [5]; [16] -1% | [5]; at 11.0 µM 38% | [5]; at 50.0 µM 59.1% | [6]; at 1.2 µM 3% | [6]; at 3.7 µM 8% | [6]; [16] -13% | [6]; at 11.0 µM 26% | [6]; at 33.0 µM 49% | [6]; [17] 35% | [6]; at 100.0 µM 43% | [7]; at 1.2 µM 1% | [7]; at 3.7 µM 5% | [7]; at 11.0 µM 21% | [7]; at 33.0 µM 41% | [7]; at 100.0 µM 46% | [8]; [16] -1% | [8]; [17] 54% | [8]; at 50.0 µM 65.3% | [9]; at 1.2 µM 6% | [9]; at 3.7 µM 9% | [9]; at 11.0 µM 20% | [9]; at 33.0 µM 34% | [9]; at 100.0 µM 37% | [10]; [16] 43% | [10]; [17] 49% | [10]; at 50.0 µM 51.2% | [11]; at 1.2 µM -1% | [11]; at 3.7 µM 4% | [11]; [16] -4% | [11]; at 11.0 µM 30% | [11]; at 33.0 µM 57% | [11]; [17] 51% | [11]; at 100.0 µM 58% | [12]; at 1.2 µM 0% | [12]; at 3.7 µM 7% | [12]; at 11.0 µM 39% | [12]; at 33.0 µM 64% | [12]; at 100.0 µM 61% | [13]; at 1.2 µM 2% | [13]; at 3.7 µM 16% | [13]; at 11.0 µM 61% | [14]; [16] -3% | [14]; [17] 65% | [15]; at 1.2 µM -8% | [15]; at 3.7 µM 4%
active: [1]; at 33.0 µM 75% | [1]; at 100.0 µM 72% | [5]; at 33.0 µM 73% | [5]; [17] 87% | [5]; at 100.0 µM 71% | [6]; at 50.0 µM 77.5% | [11]; at 50.0 µM 79.5% | [13]; at 33.0 µM 77% | [13]; at 100.0 µM 74% | [14]; at 50.0 µM 76.6% | [15]; at 11.0 µM 77% | [15]; at 33.0 µM 83% | [15]; at 100.0 µM 82%

Nc1ccc2cc(Br)ccc2c1Br
inactive: [1]; at 1.2 µM -6% | [1]; at 3.7 µM 1% | [1]; at 11.0 µM 1% | [1]; at 33.0 µM 3% | [1]; at 100.0 µM 52% | [2]; at 1.2 µM -2% | [2]; at 3.7 µM -3% | [2]; at 11.0 µM -3% | [2]; at 33.0 µM -5% | [2]; at 100.0 µM -1% | [3]; at 1.2 µM 1% | [3]; at 3.7 µM 7% | [3]; at 11.0 µM 23% | [3]; at 33.0 µM 19% | [3]; at 100.0 µM 49% | [4]; at 1.2 µM -4% | [4]; at 3.7 µM -1% | [4]; at 11.0 µM -1% | [4]; at 33.0 µM -1% | [4]; at 100.0 µM 4% | [5]; at 1.2 µM -2% | [5]; at 3.7 µM 1% | [5]; [16] 13% | [5]; at 11.0 µM 8% | [5]; at 33.0 µM 2% | [5]; [17] 27% | [5]; at 50.0 µM 4.6% | [5]; at 100.0 µM 26% | [6]; at 1.2 µM 0% | [6]; at 3.7 µM -1% | [6]; [16] -5% | [6]; at 11.0 µM -2% | [6]; at 33.0 µM -2% | [6]; [17] 1% | [6]; at 100.0 µM 1% | [7]; at 1.2 µM -6% | [7]; at 3.7 µM 0% | [7]; at 11.0 µM 7% | [7]; at 33.0 µM 5% | [7]; at 100.0 µM 26% | [8]; [16] 15% | [8]; [17] 14% | [8]; at 50.0 µM 18% | [9]; at 1.2 µM -2% | [9]; at 3.7 µM -2% | [9]; at 11.0 µM -3% | [9]; at 33.0 µM -5% | [9]; at 100.0 µM 2% | [10]; [16] 3% | [10]; [17] 9% | [10]; at 50.0 µM -23% | [11]; at 1.2 µM 3% | [11]; at 3.7 µM 3% | [11]; [16] 22% | [11]; at 11.0 µM 1% | [11]; at 33.0 µM 4% | [11]; [17] 47% | [11]; at 100.0 µM 6%
active: [6]; at 50.0 µM 90.2% | [11]; at 50.0 µM 88.5%
